From PMC7819943, “Rice protein-binding microarrays: a tool to detect cis-acting elements near promoter regions in rice”
The full ranking holds about 39,000 sequences; the median of “fluorescence intensity (a.u.)” is about 4,300, and the highest 2% start at about 39,000. Many of the other results were omitted from the sample, so the highest values are more common in it than they were.

Molecular target: T1, OsSMF1 (Oryza sativa, UniProt Q6ZLB0 1-436)
T1 sequence: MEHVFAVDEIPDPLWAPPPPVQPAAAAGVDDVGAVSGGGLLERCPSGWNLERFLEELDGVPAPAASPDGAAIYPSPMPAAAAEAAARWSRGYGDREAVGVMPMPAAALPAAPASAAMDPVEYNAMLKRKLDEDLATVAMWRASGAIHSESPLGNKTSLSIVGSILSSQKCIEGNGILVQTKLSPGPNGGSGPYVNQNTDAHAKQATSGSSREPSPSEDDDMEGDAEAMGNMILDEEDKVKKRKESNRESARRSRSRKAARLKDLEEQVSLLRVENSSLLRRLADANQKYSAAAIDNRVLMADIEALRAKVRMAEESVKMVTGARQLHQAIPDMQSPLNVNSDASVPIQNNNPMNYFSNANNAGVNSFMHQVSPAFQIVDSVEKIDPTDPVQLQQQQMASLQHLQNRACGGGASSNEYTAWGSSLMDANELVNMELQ
Assay: protein-binding microarray (RPBM); PBS, 2% BSA, 51.3 ng/ul salmon testes DNA, 50 uM zinc acetate, 200 nM TF, 25 C, 1 h; high values mean tight binding
Conditions: protein: recombinant; tags: N-terminal polyhistidine and DsRed monomer fusion (pET32a); chain copies: 2; label: CyDye5-dUTP incorporated in the synthesized complementary strand; 3' TTTTT single-stranded linker to array surface; dsDNA, one strand shown
In short: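 Transcription factors were made in E. coli BL21-CodonPlus as N-terminal fusions to a polyhistidine tag and DsRed, then purified on Ni–NTA. After primer extension with Cy5-dUTP and blocking with 2% BSA, a custom Agilent array was exposed for 1 h at 25 °C to 200 nM protein in PBS, 2% BSA, salmon testes DNA and 50 µM zinc acetate. Washed arrays were scanned on an Axon 4000B, and the binding signal is per-feature fluorescence intensity in arbitrary units.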

| Sequence | binding signal |
| --- | --- |
| GCTTTGGGCTATAATTGGGCCATTTGTCGTCAGCTCTTGGCGGAGTCACCTAGTGCAG | 3230 fluorescence intensity (a.u.) |
| AAGCGCGCGCCTCGCCACCTCACCCGAAGAAATTCCCCACCGGAGTCACCTAGTGCAG | 4140 fluorescence intensity (a.u.) |
| AGATTGCCATCGGACGCAGTAAAACGTGTCACTACCCCACCGGAGTCACCTAGTGCAG | 7590 fluorescence intensity (a.u.) |
| AATCTGCACCGGTTTTGATAGTTAAGGGACTAATTGTATCCGGAGTCACCTAGTGCAG | 41700 fluorescence intensity (a.u.) |
| CGGTTTTAGCTGACGTGGCGCCTACGTGGCAAAGTTGACCCGGAGTCACCTAGTGCAG | 44700 fluorescence intensity (a.u.) |
| GGGAGGACGAAGGAACGCCAATACCGACATTGCTCAAGCTCGGAGTCACCTAGTGCAG | 65300 fluorescence intensity (a.u.) |
| AGTGGTGGAGAAGGAGAGGAGAGGCAGAGAGAATGAGGAGCGGAGTCACCTAGTGCAG | 3240 fluorescence intensity (a.u.) |
| TACTACTTCCGATCAGAGCCATACCAATGCCACGACACGACGGAGTCACCTAGTGCAG | 4090 fluorescence intensity (a.u.) |
| GTAATTAAATTAAATTAAATTGATTAATACCAACCCTGGTCGGAGTCACCTAGTGCAG | 24500 fluorescence intensity (a.u.) |
| TGCTGCCAGAGTCAGTAGGTGCCCTCTTCCACCTGCAGACCGGAGTCACCTAGTGCAG | 3270 fluorescence intensity (a.u.) |
| GCAACGGAAGAGATGAGGAGATGACTCGGATGAGCGGAAGCGGAGTCACCTAGTGCAG | 3180 fluorescence intensity (a.u.) |
| TGACATAGAGAGTGATCACAAGCGAAATATTTATTCGGAACGGAGTCACCTAGTGCAG | 48300 fluorescence intensity (a.u.) |
| CCCGCGTCGCATTCAACGCCACGCACACCACTCCACTCCACGGAGTCACCTAGTGCAG | 3470 fluorescence intensity (a.u.) |
| TTCATATTTATTTGATGACGTGGCTAATCCTGGTCGGATCCGGAGTCACCTAGTGCAG | 40700 fluorescence intensity (a.u.) |
| TTTAGATGGCGGTTTTGGCTGACGTGGCACATATGTGGCTCGGAGTCACCTAGTGCAG | 33100 fluorescence intensity (a.u.) |
| ATCAAAATAGATTAAAGTTTAGTTTTAACGAAACTAGTTTCGGAGTCACCTAGTGCAG | 3180 fluorescence intensity (a.u.) |
| GTGTGGTTTTGCTGATGTGGCGCTGACGTGGCGATATTGACGGAGTCACCTAGTGCAG | 48500 fluorescence intensity (a.u.) |
| CCTACACTGAAGTTAAGCAGATCTTCCAGGCCTCGTGTTTCGGAGTCACCTAGTGCAG | 43800 fluorescence intensity (a.u.) |
| GATAAAGGTCTCTATTTGCATGACATATATCGTTACTATACGGAGTCACCTAGTGCAG | 3570 fluorescence intensity (a.u.) |
| TTGAACCCCGTGTACATCAACAAACCACGTGTCCATCAAGCGGAGTCACCTAGTGCAG | 6220 fluorescence intensity (a.u.) |
| ACCTACTAATAACTAGTTAATTGTCTATTGTGCCCCTAGTCGGAGTCACCTAGTGCAG | 13700 fluorescence intensity (a.u.) |
| GCTTTACGTCTTGTGTGGAAGAAAGCGGAAAACTATCCAGCGGAGTCACCTAGTGCAG | 3540 fluorescence intensity (a.u.) |
| GGCCAGGATGATCGAGCACTTGGTTGTGACACAGAGGGTGCGGAGTCACCTAGTGCAG | 3220 fluorescence intensity (a.u.) |

| Sequence | binding signal |
| --- | --- |
| TTCTCCTCGGCCTCCATGTGCACGTCCATGTGGCGCATGGCGGAGTCACCTAGTGCAG | 4220 fluorescence intensity (a.u.) |
| AATCAACAAATAACTAATATTCTTACATCAGCTACTATAACGGAGTCACCTAGTGCAG | 28600 fluorescence intensity (a.u.) |
| TATGTATGAATGACAACACCGCCACGTCAGCGCCACGTCACGGAGTCACCTAGTGCAG | 50400 fluorescence intensity (a.u.) |
| TGCATGTACGATACTGGAGCTGATCCTCGCCATCATATCCCGGAGTCACCTAGTGCAG | 3160 fluorescence intensity (a.u.) |
| ACCTTGTACTTTTGTCTACATATGTGTCATTCTATCTTGGCGGAGTCACCTAGTGCAG | 5120 fluorescence intensity (a.u.) |
| ATGAACTAAACGCACCCTTGTAAGTCTGACACACTGTGGACGGAGTCACCTAGTGCAG | 3720 fluorescence intensity (a.u.) |
| TTGGAGTCCGTGCTGCAGCTGGCTACAGATCTGTAGCCCGCGGAGTCACCTAGTGCAG | 37600 fluorescence intensity (a.u.) |
| GGCCTTGCCACGAGCCCACGAGAGGTTTGGTTGATGGGCCCGGAGTCACCTAGTGCAG | 46500 fluorescence intensity (a.u.) |
| CGCATCGCATCTATGACTGGAGAGTGTATCTTTGCTTGCACGGAGTCACCTAGTGCAG | 3180 fluorescence intensity (a.u.) |
| GGGTTCGATTCCCCGCACCTCCAATATAAAACGTTTTCTTCGGAGTCACCTAGTGCAG | 3420 fluorescence intensity (a.u.) |
| GAGATTTGATGACTGGGATGCCACATGGACACCACGACAGCGGAGTCACCTAGTGCAG | 13300 fluorescence intensity (a.u.) |
| AGAGGAAGAGGAAGAAGAGGTCATTCCGCCACGTCCCGGACGGAGTCACCTAGTGCAG | 7090 fluorescence intensity (a.u.) |
| TTAATGTCCGAACACCTCATACAACGTGACGCGTCAAAACCGGAGTCACCTAGTGCAG | 6890 fluorescence intensity (a.u.) |
| TATGTATGATCTCTTCCTGTAACATTTTCATCATCTAACCCGGAGTCACCTAGTGCAG | 3480 fluorescence intensity (a.u.) |
| AAAAGTAATTTATAAATAAAATTTCTATATACGTGTTCTTCGGAGTCACCTAGTGCAG | 3220 fluorescence intensity (a.u.) |
| GGTTGCCATATTTGCTTGTTATGCCGATGTGGACAAGCTTCGGAGTCACCTAGTGCAG | 5600 fluorescence intensity (a.u.) |
| GGTAATAGTGTCAACATATTGCATTAAGATGATTGCAGTGCGGAGTCACCTAGTGCAG | 24300 fluorescence intensity (a.u.) |
| CCGGCGTGGCGACGTCAGTACTCTCTTCTGCTTCATTTCTCGGAGTCACCTAGTGCAG | 7490 fluorescence intensity (a.u.) |
| ATGCCACATAAACCCTACGTCAATGCCACGTGGGACAAAGCGGAGTCACCTAGTGCAG | 22600 fluorescence intensity (a.u.) |
| TCCTCCTTCCTTCCACCTCACCCCAACCCCAACCCCAACCCGGAGTCACCTAGTGCAG | 4080 fluorescence intensity (a.u.) |
| AAGATCTGTATGCCTCATGAGGGTTGGTGTGTAATACTCCCGGAGTCACCTAGTGCAG | 3890 fluorescence intensity (a.u.) |
| CGCTCCGTCAGCCACGTAGACGCTACGTCGGCCAAAACCGCGGAGTCACCTAGTGCAG | 14900 fluorescence intensity (a.u.) |
| CGGACGTCCCACACGCTTGGTGTCACGACGAGAGGAACCTCGGAGTCACCTAGTGCAG | 3450 fluorescence intensity (a.u.) |
